In PubChem BioAssay:
The source made the active and inactive calls.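 The calls were made as follows, unless noted: active = visual image review flags a hit and inhibition of aggregation exceeds 20%; inconclusive = visual hit but inhibition at or below 20%; inactive = no hit on visual image review.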

Assays:
[1] = inhibitors of TNFa-induced NFkB p65 translocation, primary screen, imaging, HUVEC, MLSMR starter and 10KST1 sets (AID 438;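 active = inhibition above 20% together with a positive visual image hit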;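 also: compound added about 3h40 before a 20 min TNFalpha stimulation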;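 as to inhibition: signal is the nuclear over cytoplasmic p65 intensity ratio per well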); conditions: HUVEC TNFa-induced p65 nuclear translocation; cell count: measured here: nuclei count (cytotoxicity indicator), at 2.08 µM; inhibition: at 2 µM, stronger effect = higher value, 0% TNFa-plus-vehicle, 100% no-TNFa wells
[2] = reduction of polyQ htt aggregates in cells – imaging, exon1htt(103Q)mCFP cells, high-content imaging, primary screen (AID 483); conditions: exon1htt(103Q)mCFP cell line, aggregate imaging, at 2 µM; inhibition of aggregation: stronger effect = higher value; nuclei count: measured here: cell count, toxicity;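 also: compound exposure lasted 3 days before fixation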;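 as to nuclei count: percent of the per-plate median nuclei count of sample wells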
[3] = endothelial E-selectin expression blockers – imaging, HUVEC, immunofluorescence, MLSMR starter and 10KST1 sets, primary screen (AID 487;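 active = visually confirmed hit in the image check and inhibition above 20%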;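 as to inhibition: signal is fraction of cell area covered by stained E-selectin grains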;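 as to nuclei count: 100% = median nuclei count of all wells on the same plate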); conditions: HUVEC TNFalpha-induced E-selectin immunofluorescence imaging, at 2 µM; inhibition: stronger effect = higher value; nuclei count: measured here: cell number, toxicity
[4] = biological target: Voltage-gated potassium channel subunit beta-2 (Rattus norvegicus) (UniProt P62483); assay: inhibitors of rat Kvbeta2 reductase activity – biochemical, NADPH fluorescence, primary screen (AID 622;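 active = fluorescence slope higher than the sample average by over 3 SD, cut at about -0.22 in these data, passing the limit was not always enough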;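 also: slope of raw intensity against log time taken from 70 to 1610 s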); conditions: recombinant KvBeta, 4-cyanobenzaldehyde reduction, at 10 µM, stronger effect = higher value
Sequence of Voltage-gated potassium channel subunit beta-2 (Rattus norvegicus) (P62483 whole entry, looked up): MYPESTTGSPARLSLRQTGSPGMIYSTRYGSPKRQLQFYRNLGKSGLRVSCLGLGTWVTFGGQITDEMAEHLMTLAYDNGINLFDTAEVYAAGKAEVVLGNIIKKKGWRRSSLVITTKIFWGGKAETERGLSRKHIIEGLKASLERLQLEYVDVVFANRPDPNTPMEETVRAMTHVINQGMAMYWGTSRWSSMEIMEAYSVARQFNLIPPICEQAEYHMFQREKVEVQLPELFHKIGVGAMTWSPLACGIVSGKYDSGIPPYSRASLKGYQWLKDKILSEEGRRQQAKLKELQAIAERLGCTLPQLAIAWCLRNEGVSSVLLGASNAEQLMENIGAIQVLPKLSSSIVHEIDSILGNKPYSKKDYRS

[5] = biological target: Voltage-gated potassium channel subunit beta-2 (Rattus norvegicus) (UniProt P62483); assay: enhancers of rat Kvbeta2 NADPH turnover – biochemical, NADPH fluorescence, primary screen (AID 623;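 active = NADPH fluorescence slope more negative than the mean of all samples by about 3 SD, 99.7% confidence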;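 also: fluorescence intensity change per second fitted from 20 to 320 s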); conditions: Recombinant KvBeta, NADPH fluorescence decrease slope, 10 min; at 10 µM; stronger effect = lower value
[6] = biological target: Alpha-2C adrenergic receptor (Homo sapiens) (UniProt P18825); assay: compounds altering alpha2C-coupled GIRK flux – cell-based, HEK293 alpha2C/GIRK1/2, thallium flux, primary screen (AID 624;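 active = fluorescence slope after compound addition differing from the mean of all screened samples at 99.7% confidence, in either direction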;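 also: slope of fluorescence ratio to pre-addition baseline per second over 15 to 24 s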); conditions: thallium flux BTC fluorescence, at 10 µM, actives lie on both sides
Sequence of Alpha-2C adrenergic receptor (Homo sapiens) (P18825 whole entry, looked up): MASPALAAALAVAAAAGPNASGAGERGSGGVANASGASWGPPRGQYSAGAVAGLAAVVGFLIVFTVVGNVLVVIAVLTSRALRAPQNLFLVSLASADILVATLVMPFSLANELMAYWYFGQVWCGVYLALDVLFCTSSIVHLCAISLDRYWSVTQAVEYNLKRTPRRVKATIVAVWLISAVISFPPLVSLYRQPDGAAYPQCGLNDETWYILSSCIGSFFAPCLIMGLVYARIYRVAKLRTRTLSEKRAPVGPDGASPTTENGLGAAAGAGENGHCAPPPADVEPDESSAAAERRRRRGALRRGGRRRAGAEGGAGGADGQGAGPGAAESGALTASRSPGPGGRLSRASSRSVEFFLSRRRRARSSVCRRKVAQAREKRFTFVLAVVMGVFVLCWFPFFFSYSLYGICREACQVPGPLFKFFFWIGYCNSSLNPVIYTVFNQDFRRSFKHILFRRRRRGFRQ

[7] = blockers of RIG-like receptor reporter activation – cell-based, Sendai virus stimulus, luciferase, 10K MLSCN set, TLR/RLR signaling modifier project, primary screen (AID 602276;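 active = inhibition at or above 50% at 10 µM; inactive = inhibition below 50%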;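 also: firefly luciferase from ISG56 promoter only with Renilla not read in this screen; 0% = Sendai virus plus DMSO and 100% = medium plus DMSO without virus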); conditions: HEK293 RL24 IRF3 luciferase reporter, at 10 µM, stronger effect = higher value
[8] = TLR3 IRF3 reporter activation blockers – cell-based, poly I:C stimulus, luciferase, 10K MLSCN set, primary screen (AID 602277;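 active = inhibition of the reporter signal at or above 50%; inactive = inhibition below 50%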); conditions: HEK293-TLR3 RL24 IRF3 luciferase reporter, at 10 µM, stronger effect = higher value

| Compound | cell count [1] | inhibition [1] | inhibition of aggregation [2] | nuclei count [2] [%] | inhibition [3] | nuclei count [3] [%] | fluorescence slope [4] | NADPH fluorescence slope [5] | slope [6] | inhibition [7] | inhibition [8] |
| --- | --- | --- | --- | --- | --- | --- | --- | --- | --- | --- | --- |
| CCCCOC(=O)Cn1c(=O)oc2ccc(C)cc21 | 741 | -5.8% (inactive) | 3.3% (inactive) | 38 | -96.5% (inactive) | 109 | -0.589 (inactive) | -4.7e-05 (inactive) | 0.00659 (inactive) | -5.21% (inactive) | 7.21% (inactive) |
| CCN1C(=O)c2cccc3c(NC(=O)c4ccc5c(c4)OCCO5)ccc1c23 | 563 | 0.5% (inactive) | 4.6% (inactive) | 87.1 | 18% (inactive) | 90.9 | -0.48 (inactive) | -5.7e-06 (inactive) | -0.00194 (inactive) | 7.48% (inactive) | 17% (inactive) |
| COc1ccc(NC(=O)CN2CCCCC2)cc1 | 494 | -1.5% (inactive) | 5.5% (inactive) | 110 | -23.4% (inactive) | 121 | -0.414 (inactive) | -2.7e-05 (inactive) | 0.00355 (inactive) | 3.07% (inactive) | 11.2% (inactive) |
| COc1cccc(C2C(C(N)=O)=C(C)Nc3nc(CCCO)nn32)c1OC (configuration not stated) | 480 | 5% (inactive) | 11.5% (inactive) | 102 | -24.5% (inactive) | 94.1 | -0.455 (inactive) | -2.8e-05 (inactive) | 0.00572 (inactive) | -11.2% (inactive) | 7.06% (inactive) |
| Cc1cc(C)n2nc[n+](C)c2n1 | 685 | -12.9% (inactive) | -10% (inactive) | 103 | -17.6% (inactive) | 120 | -0.537 (inactive) | 3.6e-05 (inactive) | 0.0066 (inactive) | -6.03% (inactive) | -6.5% (inactive) |
| Cc1c(C(=O)OC2CCC(C)CC2)[nH]c2c1C(=O)CCC2 (configuration not stated) | 625 | -0.8% (inactive) | 23.7% (inactive) | 81.6 | -31.8% (inactive) | 118 | -0.56 (inactive) | 1.4e-05 (inactive) | 0.00619 (inactive) | -106% (inactive) | -256% (inactive) |
| CCCCCn1c(CN2CCN(c3cccc(Cl)c3)CC2)nc2c1c(=O)n(C)c(=O)n2C | 775 | 0.9% (inactive) | -13% (inactive) | 109 | -32.5% (inactive) | 113 | -0.371 (inactive) | -6e-05 (inactive) | 0.00648 (inactive) | -3% (inactive) | -10.4% (inactive) |
